Source: PubChem BioAssay (NCI)
This is part of a sample that, as a whole, favours compounds with a hit. Of some 83,000 tested, about 20% had one in any assay.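 Method: cells in 96-well plates; compound added at one concentration; 48 h incubation; percent growth measured; values under 10 scored active.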 Values without a mark were called inactive. Activity calls are given as the source filed them.

Assays:
Assay in all cases: NCI-60 one-dose screen, 48 h (100 = growth as untreated, 0 = no growth, -100 = all killed)
Settings in all cases: 10 µM unless noted
[1] = system: NCI-H23 lung
[2] = system: NCI-H322M lung
[3] = system: NCI-H460 lung
[4] = system: HOP-92 NSCLC
[5] = system: NCI-H522 lung
[6] = system: A549/ATCC NSCLC
[7] = system: 786-0 renal
[8] = system: DU-145 prostate
[9] = system: K-562 leukemia
[10] = system: MALME-3M melanoma
[11] = system: MDA-MB-231 breast
[12] = system: RXF 393 renal
[13] = system: SF-268 CNS
[14] = system: SF-295 CNS
[15] = system: SF-539 CNS
[16] = system: UACC-257 melanoma
[17] = system: M14 melanoma
[18] = system: HCT-15 colon
[19] = system: COLO 205 colon
[20] = system: HOP-62 NSCLC

| Compound | growth [1] | growth [2] | growth [3] | growth [4] | growth [5] | growth [6] | growth [7] | growth [8] | growth [9] | growth [10] | growth [11] | growth [12] | growth [13] | growth [14] | growth [15] | growth [16] | growth [17] | growth [18] | growth [19] | growth [20] |
| --- | --- | --- | --- | --- | --- | --- | --- | --- | --- | --- | --- | --- | --- | --- | --- | --- | --- | --- | --- | --- |
| COc1ccccc1C1=C(Br)C(=O)c2nc(C)ccc2C1=O | 93.4% | 100% | 99.4% | 86.3% | -38% (active) | 109% | 104% | 109% | 65% | 62.4% | 96.6% | 102% | 97.5% | 98.6% | 105% | 99.6% | 93.7% | 96.7% |  |  |
| O=Nc1c(O)ccc2ccccc12.O=Nc1c(O)ccc2ccccc12.O=Nc1c([O-])ccc2ccccc12.[Fe+3] | 87% | 104% | 105% | 94.5% | 103% | 106% | 115% | 125% | 115% | 95.8% | 86.9% | 110% | 106% |  | 96% | 110% | 97.2% | 105% | 103% |  |
| COc1cc(C(C)n2cc(-c3ccccc3)nn2)ccc1OC1CCCCC1 (stereo not drawn) | 47.7% | 78.1% | 70.5% | 69.9% | 50.3% | 61.6% | 78.1% | 84.3% | 25.9% | 87.7% | 77.9% | 98% | 78.2% | 41.2% | 65% | 52.1% | 79.1% | 61.2% | 97.9% |  |
| Cn1nc(C(C)(C)C)cc1NC(=O)Cc1ccc(/C=C2\C(=O)Nc3ccccc32)cc1 | 41.1% | 84.8% | 67.8% | 59.5% | 45% | 57.6% | 72.1% | 56.6% | 22.3% | 58% | 66.4% | 70.9% | 63.1% | 51.7% | 54.9% | 41.4% | 56.5% | 48.4% | 80.2% |  |
| O=C1/C(=C/c2ccc(O)cc2)COc2ccc(O)cc21 | 92.2% | 98.2% | 105% | 124% | 87.7% | 107% | 109% | 104% | 55.9% | 100% | 107% | 125% | 101% | 107% | 98.1% | 104% | 102% | 75.9% | 114% |  |
| O=C(/C=C/c1ccccc1)c1ccc(Nc2nc(NCCO)nc(Nc3ccc(Cl)cc3)n2)cc1 | 82.7% | 91.6% | 81% | 96.2% |  | 64.6% | 83.9% | 73.6% | 36.1% | 98.7% | 71.4% | 73.2% | 73.8% | 96.1% | 73% | 94.7% | 99.9% | 8.55% (active) |  | 93.2% |
| COc1ccc2sc3c(NCCCN)nc4ccccc4c3c(=O)c2c1 | 80.7% | 68.9% | -73.3% (active) | 33.9% |  | -44.8% (active) | 42.3% | -6.46% (active) | -56.9% (active) | 94.2% | 25.3% | 49.5% | 57.6% | 94.5% | 74.1% | 95.7% | 18.9% | -49% (active) |  | 57.2% |
| CCN1C(=O)N(c2ccccc2)C2Nn3c(s/c(=C4\C(=O)N(C(C)C)c5ccccc54)c3=O)=NC21 (stereo not drawn) | 104% | 108% | 108% | 113% | 92.1% | 104% | 101% | 120% | 100% | 98.7% | 99.4% | 112% | 98.7% | 98.4% | 100% | 104% | 109% | 108% | 111% |  |
| O=S1(=O)N(Cc2ccccc2)[C@@H](Cc2ccccc2)C2O[C@H]2[C@H](Cc2ccccc2)N1Cc1ccccc1 (stereo partly drawn) | 37.6% | 84.9% | 9.31% (active) | 114% | 49.3% | 44.1% | 40.6% | 34.3% | 23.4% | 67.8% | 24.2% | 45.2% | 57.8% | 38% | 38.6% | 39.1% | 72.6% | 26.1% | 61.8% |  |
| CCOc1cc2c(cc1OCC)C(c1cc(C)c(O)c(C)c1)NCC2 (stereo not drawn) | 100% | 92.2% | 100% | 88.5% | 91% | 95.5% | 94.3% | 111% | 78.6% | 99.1% | 95.7% | 99.4% | 103% | 93.1% | 109% | 94.3% | 98.5% | 91.2% | 106% |  |
| COc1cc(C2CC(c3ccc(Nc4nc(NCCO)nc(N5CCOCC5)n4)cc3)=NN2c2cc(Cl)cc(Cl)c2)cc(OC)c1OC (stereo not drawn) | 56.7% | 72.6% | 22.2% | 32.7% | 66% | 36.6% | 12.5% | 67.5% | 21.9% | 77.6% | 49.2% | 5.08% (active) | 49.4% | 50.1% | 41.4% | 80.2% | 64.9% | 31.5% |  |  |
| Cc1ccc2[nH]c(=O)cc(-n3nncc3Cn3c4ccccc4c4ccccc43)c2c1 | 94.1% |  | 102% | 89.8% | 93.9% | 98.9% | 101% | 102% |  | 93.5% | 97.6% |  | 86.4% | 98.9% | 94% | 97.5% | 105% | 99% | 116% | 93.4% |
| O=c1c2cc(F)ccc2sc2c(NCCN3CCCC3)nc3ccccc3c12 | 77.1% |  | 12.3% | 27.5% | 63.8% | 53.7% | 55.6% | 45.8% | -43.2% (active) | 83% | 30.8% | 38.3% | 47% | 85.6% | 61.8% | 92% | 15.1% | 27.6% |  | 67.6% |
| Nc1ccc(C2c3ccccc3Oc3ccccc32)cc1 | 99.1% |  | 108% | 93.4% | 89.4% | 97.7% | 105% | 106% | 82.3% | 106% | 104% |  | 102% | 89% | 111% | 102% | 107% | 99.2% | 105% | 91.8% |
| O=C1c2ccccc2C(=O)c2c1ccc1[nH]c(CCl)nc21 | 15% | 62.5% | 1.46% (active) | 32% | -31.5% (active) |  | 28.9% | 17.1% | 2.91% (active) | 11.5% | 37.4% | 34.7% | 24.9% | 65.2% | 37.9% | 28.8% | 33.5% | -24.8% (active) | 29.1% |  |
| CCOC(=O)C1=CN(C)C=C(C(=O)OCC)C1c1cc(Br)c(OCC)c(OC)c1 | 65.9% |  | 34.5% | 2.87% (active) | 52.2% | 66.1% | 59.9% | 84% | -20.4% (active) | -1.58% (active) | 36.8% | 49.9% | 73.3% | -47.3% (active) | 58.9% | -50% (active) | -37.3% (active) | 14.7% | -59.7% (active) | 55.6% |
| NC1C(N)C(N)C1N (stereo not drawn) | 102% |  | 113% | 79.6% | 91.5% | 99.8% | 105% | 134% | 99.5% | 114% | 94.2% | 125% | 109% | 126% | 100% | 101% | 101% | 109% | 107% | 104% |
